Screening data (PubChem BioAssay)
An excerpt weighted towards active compounds, which were near 19% of everything screened.
TDP1 cell noCPT: qHTS for Inhibitors of human tyrosyl-DNA phosphodiesterase 1 (TDP1): qHTS in cells in absence of CPT. Potency, µM (doses to about 46.2 µM), usual class: inhibitors. AID 686978, 2013. actives 15% (n = 420,000). DT40 Tdp1-/- hTDP1 cells, no CPT, ATP luminescence, 48 h; further: nearly all actives have a fitted effect of over 55% in size
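Chicken DT40 Tdp1-/- cells stably complemented with human TDP1 were seeded at 400 cells/well with DMSO in place of 20 nM camptothecin. After compound pinning, cells grew at least 48 hr at 37 °C; viability read by CellTiter-Glo luminescence.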
IL-1B inflam inh: blocks inflammasome-driven IL-1 beta release. THP-1 LPS/ATP IL-1B secretion, AlphaLISA, 16 h; stronger effect = lower value. activity change, % at 57.5 µM. actives 4.7% (n = 360,000). AID 743279; in the data active means activity change below about -50%; inconclusive means mostly about -30% to -49%
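THP-1 cells pretreated 1 hr with compounds (up to 57.5 uM final), then stimulated with LPS (250 ng/mL final) plus ATP (1.25 mM final); secreted IL-1B measured by AlphaLISA after 16 hr, decreased signal indicating inhibition.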
HT1080 IDH1KD tx: kills HT-1080 cells with IDH1 knockdown; HT-1080 IDH1 knockdown viability, ATP luminescence, 48 h; Potency, µM (doses to about 46.1 µM), most hits filed as cytotoxic; actives 2% (n = 360,000); AID 686971
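In this qHTS, HT-1080 cells depleted of IDH1 are exposed for 48 h at 37 °C to compound titrations. Toxicity is scored from CellTiter-Glo luminescence, with DMSO as full viability and medium alone as none.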
HT1080NT lethal: kills 2HG-producing HT-1080-NT fibrosarcoma cells; HT-1080-NT fibrosarcoma viability, CellTiter-Glo ATP luminescence, 48 h; Potency, µM (titrated, usually from 46.1 µM), hits mostly cytotoxic; actives 1.6% (n = 360,000); AID 686970;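 further: NT is the 2HG producing partner of a matched IDH1 knockdown line; nearly all actives have a fitted effect of over 55% in size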
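750 cells/well, RPMI + 5% FBS; 2 h settle, compound pin-transfer, 48 h at 37 degrees C. CellTiter-Glo 10 min RT, luminescence. Normalized to DMSO and media-only wells.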
DT40 TDP1 CPT: growth inhibition of DT40 Tdp1-/-;hTDP1 cells with camptothecin (screen for TDP1 inhibitors) | actives 12% (n = 420,000) | chicken DT40 Tdp1-/-;hTDP1 cells + 20 nM CPT, ATP luminescence, 48 h | Potency, µM (doses to about 46.2 µM), usual class: inhibitors; further: nearly all actives have a fitted effect of over 55% in size
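Chicken DT40 Tdp1-/- cells stably complemented with human TDP1 were seeded at 400 cells/well in medium containing 20 nM camptothecin, exposed to pin-transferred compounds, and grown at 37 °C for at least 48 hr. Viability was read as ATP luminescence.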
Of the large screens only hits and unclear results are named; the others gave an inactive call. Unless noted, the call rests on the fitted dose curve; in most records, active means well fitted curve in the direction sought with a large enough effect; inconclusive means small, poorly fitted or top-dose-only effect, or another doubt; inactive means no such curve, though single readings can be large; an effect the other way counts as inactive or inconclusive.

CCC1(C2CCN(C(=O)c3ccccc3C(C)=O)CC2)NC(=O)N(CCc2scnc2C)C1=O (configuration not stated)	none (no result: IL-1B inflam inh, HT1080 IDH1KD tx, HT1080NT lethal)
CSc1ccccc1OCc1cc(C(=O)N2CCCC(C)C2)no1 (configuration not stated)	TDP1 cell noCPT inconclusive
COC(=O)[C@]12CCCCC=C1N(CCC1=CCCCC1)C(=O)[C@H](CC(=O)NCc1cccs1)C2	TDP1 cell noCPT 16µM, HT1080NT lethal inconclusive, DT40 TDP1 CPT inconclusive
O=C(NCc1ccccc1)C1C(c2ccc3c(c2)OCO3)=Nc2ccccc2N1C(=O)c1ccco1 (configuration not stated)	TDP1 cell noCPT inconclusive, HT1080 IDH1KD tx 8.2µM, HT1080NT lethal 13µM, DT40 TDP1 CPT inconclusive
COc1ccccc1NC(=O)Nc1nc(CC(=O)Nc2cccc(F)c2)cs1	TDP1 cell noCPT inconclusive, DT40 TDP1 CPT inconclusive
N#CCC(=O)Nc1ccc(C(=O)OCC(=O)c2ccc3c(c2)OCO3)cc1	IL-1B inflam inh inconclusive, HT1080 IDH1KD tx inconclusive
CC#CCOCC1CN(C)C(=O)O1 (configuration not stated)	none
CCOC(=O)CSc1nc(-c2ccccc2)cc(C(F)(F)F)c1C#N	none (no result: IL-1B inflam inh, HT1080 IDH1KD tx, HT1080NT lethal)
Cc1cccc(-c2nc(Nc3cccc(O)c3)c3ccccc3n2)c1	TDP1 cell noCPT inconclusive, DT40 TDP1 CPT inconclusive
CCOC(=O)CN(C)Cc1cn(C)nc1-c1ccc(Oc2ccccc2)cc1	TDP1 cell noCPT 13µM, DT40 TDP1 CPT inconclusive
C[C@H](NC(=O)c1nc[nH]c1C(=O)N[C@@H](Cc1ccccc1)C(=O)OCc1ccccc1)C(=O)OCc1ccccc1	TDP1 cell noCPT 23µM, DT40 TDP1 CPT inconclusive
Clc1ccc(C2=C3CCCCn4c(-c5ccccc5)c[n+](c43)C2)cc1	TDP1 cell noCPT inconclusive, HT1080 IDH1KD tx inconclusive, HT1080NT lethal inconclusive, DT40 TDP1 CPT inconclusive
O=Cc1ccc(N2CCCC2)c([N+](=O)[O-])c1	none
COc1cc(NC(=O)c2ccccc2)c(OC)cc1Cl	TDP1 cell noCPT inconclusive
Clc1cccc(Cc2c(-c3cccc(Br)c3)nc3c4ccccc4ccn23)c1	none
NC(=S)N/N=C1\CCSc2ccc(Cl)cc21	TDP1 cell noCPT 18µM, DT40 TDP1 CPT 21µM
Cc1ccccc1CN1C(=O)C(O)(CC(=O)c2cccc(Br)c2)c2ccccc21 (configuration not stated)	TDP1 cell noCPT 5.17µM (no result: IL-1B inflam inh, HT1080 IDH1KD tx, HT1080NT lethal)
COCCN(C(=O)COC(=O)c1cc(C)oc1C)c1c(N)n(Cc2ccccc2)c(=O)[nH]c1=O	none
CCn1nc(C(=O)Nc2cccc(S(=O)(=O)N3CCCC3)c2)c2ccccc2c1=O	TDP1 cell noCPT inconclusive, DT40 TDP1 CPT inconclusive
Cn1c(=O)n(C)c2cc(NS(=O)(=O)c3ccc(Cl)s3)ccc21	TDP1 cell noCPT inconclusive, IL-1B inflam inh inconclusive, HT1080NT lethal inconclusive
CCCS(=O)(=O)N1CCC(C(=O)Oc2ccc(OC)cc2)CC1	HT1080 IDH1KD tx inconclusive, HT1080NT lethal inconclusive
Cc1ccc2nc(-c3ccc(NC(=S)NCCC(C)C)cc3)sc2c1	TDP1 cell noCPT inconclusive
CCN1C(=O)C(=O)c2cc(C)ccc21	TDP1 cell noCPT 5.8µM, DT40 TDP1 CPT 4.61µM
COc1ccc(C(=O)NCC(c2cccs2)S(=O)(=O)c2cccs2)cc1 (configuration not stated)	TDP1 cell noCPT 16.4µM, DT40 TDP1 CPT inconclusive (no result: IL-1B inflam inh, HT1080 IDH1KD tx, HT1080NT lethal)
CCOC(CC(=O)NNC(=O)c1c(-c2c(Cl)cccc2Cl)noc1C)OCC	HT1080NT lethal inconclusive
COc1ccccc1CNC(=O)c1ccc(CS(=O)(=O)c2ccc(C)cc2)o1	DT40 TDP1 CPT inconclusive
CN(C)CCNC(=O)c1ccc2c(c1)N(Cc1c(F)cccc1Cl)C(=O)c1ccccc1S2	TDP1 cell noCPT 23µM, DT40 TDP1 CPT 16µM (no result: IL-1B inflam inh, HT1080 IDH1KD tx, HT1080NT lethal)
COc1ccc(NC(=S)N2CCC3CC2c2c(Cl)cccc23)c(OC)c1 (configuration not stated)	TDP1 cell noCPT inconclusive, DT40 TDP1 CPT inconclusive
COc1cc2c(cc1NC(=O)CN1CCN(S(=O)(=O)c3ccccc3F)CC1)oc1ccccc12	TDP1 cell noCPT 20.6µM, DT40 TDP1 CPT 14.6µM
COCCn1nnnc1C(c1cc2cc(C)ccc2[nH]c1=O)N1CCCCCC1 (configuration not stated)	none
CC1CCCCC1NC(=O)/C=C/c1nc2ccccc2s1 (configuration not stated)	TDP1 cell noCPT inconclusive, DT40 TDP1 CPT inconclusive
O=C1C=C(N2CCOCC2)c2cccc3cccc1c23	TDP1 cell noCPT 15µM
Cc1ccc(NC(=O)C(OC(=O)c2ccc(NC(N)=O)cc2)c2ccccc2)cc1Cl (configuration not stated)	TDP1 cell noCPT inconclusive, IL-1B inflam inh -53, HT1080 IDH1KD tx inconclusive, HT1080NT lethal inconclusive, DT40 TDP1 CPT inconclusive
Cc1ccc(C2NC(=O)c3sc(=S)n(-c4ccccc4)c3N2)cc1 (configuration not stated)	DT40 TDP1 CPT 23µM
O=C1NC[C@@H](c2ccccc2)OC(=O)[C@@H](Cc2ccc(F)cc2)C/C=C\C[C@@H]1CC(=O)N(CCO)Cc1ccccc1	TDP1 cell noCPT 16µM, DT40 TDP1 CPT inconclusive
CC(=O)c1cccc(NC(=O)c2cccc3c(-c4cccnc4)coc23)c1	TDP1 cell noCPT 9.2µM, DT40 TDP1 CPT 11.6µM
CCn1c(=O)c(C(=O)CN(C)CC(=O)Nc2ccccc2Br)c(N)n(Cc2ccccc2)c1=O	TDP1 cell noCPT 18.4µM, DT40 TDP1 CPT 20.6µM
COc1ccc(C(=O)OCc2nc(N)nc(Nc3ccccc3C)n2)cc1OC	TDP1 cell noCPT inconclusive, DT40 TDP1 CPT inconclusive
Cc1noc(C)c1C(=O)N1CCC2(CC1)CN(c1cccc(-c3ccccc3)c1)C2	TDP1 cell noCPT 21µM, DT40 TDP1 CPT inconclusive (no result: IL-1B inflam inh, HT1080 IDH1KD tx, HT1080NT lethal)
Cn1c(=O)n(CCc2ccccc2)c(=O)c2c1nc1n2CCCN1Cc1ccccc1	TDP1 cell noCPT 13µM, DT40 TDP1 CPT inconclusive
C(=C\c1ccccc1)/CN1CCN(C(c2cccc3ccccc23)c2nnnn2C2CCCC2)CC1 (configuration not stated)	TDP1 cell noCPT 9.2µM, IL-1B inflam inh inconclusive, HT1080 IDH1KD tx inconclusive, HT1080NT lethal inconclusive, DT40 TDP1 CPT 21µM
Cc1ccc(NC(=O)CNC(=O)c2ccc(OC(F)F)cc2)cc1S(=O)(=O)N1CCCCCC1	TDP1 cell noCPT inconclusive, IL-1B inflam inh inconclusive, HT1080 IDH1KD tx inconclusive, DT40 TDP1 CPT inconclusive
CC1(C)N=C(N)N=C(N)N1CCCCc1ccccc1	TDP1 cell noCPT 0.52µM, HT1080 IDH1KD tx 0.15µM, HT1080NT lethal inconclusive, DT40 TDP1 CPT 2.1µM
CCN1CCN(C(=S)NC(CC(=O)c2ccccc2)c2ccccc2)CC1 (configuration not stated)	IL-1B inflam inh inconclusive
O=C(/C=C/c1ccc(Cl)cc1Cl)N1CCN(c2ccccc2[N+](=O)[O-])CC1	TDP1 cell noCPT inconclusive, IL-1B inflam inh -60.4
CCC(=O)N1c2ccc(S(=O)(=O)CCC(=O)NCc3cccs3)cc2CC1C (configuration not stated)	TDP1 cell noCPT inconclusive, HT1080 IDH1KD tx inconclusive, DT40 TDP1 CPT inconclusive
CC1CCN(C(=S)NC(=O)c2ccc(C(C)(C)C)cc2)CC1	TDP1 cell noCPT inconclusive, DT40 TDP1 CPT 23µM
CN1CCC(C)(C(=O)Nc2cccc(Oc3ccccc3)c2)C1 (configuration not stated)	TDP1 cell noCPT inconclusive
O=P(OC1CCCCC1)(OC1CCCCC1)C(O)c1ccccc1 (configuration not stated)	TDP1 cell noCPT inconclusive
